Test results from PubChem BioAssay (NCI).
About 83,000 compounds went through this panel and 20% of them were active in at least one assay; those are over-represented in the sample as a whole.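 Note: values are percent growth. 100 is the growth of untreated cells, values between 100 and 0 indicate rising inhibition; between -100 and 0 indicates cell death.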 A number with no mark means an inactive call. Calls of active or inactive are those of the source. The calls were made as follows: active = growth percent below 10; inactive = the rest.

Columns and labels:
Assay in all cases: NCI-60 one-dose screen, 48 h (100 = growth as untreated, 0 = no growth, -100 = all killed)
Conditions in all cases: 10 µM unless noted
HT29 colon = tested on: HT29 colon
SNB-75 CNS = tested on: SNB-75 CNS
SNB-19 CNS = tested on: SNB-19 CNS
U251 CNS = tested on: U251 CNS
PC-3 prostate = tested on: PC-3 prostate
SK-MEL-5 melanoma = tested on: SK-MEL-5 melanoma
UACC-62 melanoma = tested on: UACC-62 melanoma
SK-MEL-28 melanoma = tested on: SK-MEL-28 melanoma
SK-MEL-2 melanoma = tested on: SK-MEL-2 melanoma
EKVX NSCLC = tested on: EKVX NSCLC
SN12C renal = tested on: SN12C renal
UO-31 renal = tested on: UO-31 renal
CAKI-1 renal = tested on: CAKI-1 renal
A498 renal = tested on: A498 renal
CCRF-CEM leukemia = tested on: CCRF-CEM leukemia
MOLT-4 leukemia = tested on: MOLT-4 leukemia
SR leukemia = tested on: SR leukemia
ACHN renal = tested on: ACHN renal
TK-10 renal = tested on: TK-10 renal

Row | Compound | growth (HT29 colon) | growth (SNB-75 CNS) | growth (SNB-19 CNS) | growth (U251 CNS) | growth (PC-3 prostate) | growth (SK-MEL-5 melanoma) | growth (UACC-62 melanoma) | growth (SK-MEL-28 melanoma) | growth (SK-MEL-2 melanoma) | growth (EKVX NSCLC) | growth (SN12C renal) | growth (UO-31 renal) | growth (CAKI-1 renal) | growth (A498 renal) | growth (CCRF-CEM leukemia) | growth (MOLT-4 leukemia) | growth (SR leukemia) | growth (ACHN renal) | growth (TK-10 renal)
1 | Clc1ccc2c(NCCCN3CCOCC3)c3oc4ccccc4c3nc2c1 | 25.6% | 52.4% | 54.1% | 34.5% | 48.6% | 79.7% | 66.6% | 70.6% | 81.3% | 62.6% | 29.9% | 40.1% | 30.4% | 33.7% | 32.8% | 10.6% | 8.11% (active) | – | –
2 | CCOC(=O)c1c(Nc2ccccc2)nn2c(N)c(C#N)c(-c3ccc(F)cc3)nc12 | 97% | 82.4% | 94% | 88.7% | 80.3% | 88.7% | 84.6% | 100% | 100% | 83.1% | 95.9% | 78.9% | 91.2% | – | 68% | 46% | 65% | 81.6% | –
3 | O=C(N/N=C/c1ccco1)c1[nH]c2ccc(Br)cc2c1-c1ccccc1 | -25.3% (active) | 31.7% | 41.4% | 31.7% | 30.2% | -16.2% (active) | 41.1% | 59.9% | 14.4% | 37.9% | 38.1% | 38.6% | 30.3% | – | 15.6% | 15.8% | 11.2% | 29.3% | –
4 | OC1CCN(CCCOc2c3ccccc3nc3c2oc2ccccc23)CC1 | 3.65% (active) | -1.06% (active) | 0.345% (active) | 4.21% (active) | -1.48% (active) | -69.1% (active) | -57.8% (active) | -2.42% (active) | -62.4% (active) | -13.7% (active) | -1.2% (active) | -34.4% (active) | -36.7% (active) | -78.8% (active) | 6.02% (active) | 3.82% (active) | -3.77% (active) | -39% (active) | –
5 | C#Cc1nc(C2=C(C)C(OC(C)=O)/C(=N/OC(C)=O)C2)cs1 (centres undefined) | -14.1% (active) | -89% (active) | 78.4% | -13.9% (active) | -11.1% (active) | 89.7% | 11.3% | 101% | 92.8% | – | 86.6% | -88.9% (active) | -50.2% (active) | – | -39% (active) | -35.2% (active) | -25.6% (active) | -66% (active) | 203%
6 | CC(O)C(NC(=O)C1CCCN1C(=O)CNC(=O)C1CC(=O)NCC(=O)NC(Cc2c[nH]c3ccccc23)C(=O)NC(Cc2ccc(O)cc2)C(=O)NCC(=O)NC(CO)C(=O)NC(CCC(N)=O)C(=O)NC(Cc2c[nH]c3ccccc23)C(=O)N1)C(=O)NCC(=O)NC(CCC(N)=O)C(=O)NC(CCCNC(=N)N)C(=O)NC(CC(=O)O)C(=O)O (centres undefined) | 106% | 92.4% | 96.6% | 106% | 76.7% | 101% | 94.9% | 99.6% | 116% | 100% | 101% | 83.3% | 91.5% | – | 94.7% | 104% | 94.5% | – | –
7 | COc1cc(/C=C/C(=O)c2cc(OC)c(OC)c(OC)c2)ccc1OCc1ccccc1 | 5.03% (active) | 13% | 34% | 13.6% | 40.1% | 63.2% | 38.8% | 78.8% | 80.7% | – | 69.7% | 45.5% | 42% | – | 4.39% (active) | 26.2% | 6.67% (active) | 60% | 153%
8 | Cn1ccnc1C(=O)/C=C/c1ccc(NC(=O)Nc2ccc(Cl)cc2)cc1 | 93.6% | 74.4% | 78.9% | 62.6% | 78.8% | 91.2% | 92.2% | 89.9% | 110% | 91.7% | 87.5% | 97.7% | 69.6% | – | 62.9% | 57.5% | 32.6% | 88.4% | –
9 | c1ccc(CNc2ncnc3ccc(-c4cnc5[nH]ncc5c4)cc23)cc1 | 70.6% | 54.5% | 72.7% | 81.6% | 70.3% | 88.4% | 76% | 82.7% | 81.6% | 46.6% | 56.6% | 35% | 36.3% | -8.94% (active) | 73.1% | 34.6% | – | 34.5% | –
10 | COc1ccc(-c2csc(N/N=C/c3c(-c4ccc(S(C)(=O)=O)cc4)nc4ccccn34)n2)cc1 | 115% | 110% | 106% | 106% | 105% | 96.5% | 102% | 107% | 114% | 106% | 105% | 87% | 93.4% | 85.9% | 94.2% | 92.4% | 94.5% | 102% | –
11 | Nc1cc(-c2c[nH]c3ccccc23)nc2cc(-c3c[nH]c4ccccc34)nn12 | 9.63% (active) | 82.5% | 86.2% | 29.7% | 60.6% | 45.6% | 87.5% | 59.6% | 96% | – | 73% | 44.2% | 59.4% | 42.3% | 45.4% | 34% | 14% | 51.6% | 89.4%
12 | C=CCSc1ccc2c(c1)C(N1CCNCC1)=Nc1ccccc1O2 | 44.2% [8.25 µM] | 79.8% [8.25 µM] | 82.7% [8.25 µM] | 61.3% [8.25 µM] | 66.9% [8.25 µM] | 85.5% [8.25 µM] | 91.6% [8.25 µM] | 80.3% [8.25 µM] | 92.3% [8.25 µM] | – | 77.3% [8.25 µM] | 62.1% [8.25 µM] | 58.8% [8.25 µM] | 75.1% [8.25 µM] | 66.6% [8.25 µM] | 49.9% [8.25 µM] | 14.4% [8.25 µM] | 70.3% [8.25 µM] | 85% [8.25 µM]
13 | O=C(N/N=C/c1ccc(Cl)s1)c1[nH]c2ccc(Br)cc2c1-c1ccccc1 | 3.1% (active) | 28.1% | 33.2% | 16.5% | 30.2% | -23% (active) | 41.4% | 61.6% | 13.1% | 41.7% | 50.4% | 46.2% | 23.8% | – | 10.9% | 14.1% | 9.05% (active) | 25.3% | –
14 | Nc1c(C(=O)Nc2ccc(C(F)(F)F)cc2)sc2nc(-c3cnccn3)cc(-c3cccs3)c12 | 95% | 34.2% | 52.2% | 79.5% | 42.2% | 90.1% | 84.6% | 89.8% | 101% | 76.1% | 94.9% | 59.5% | 16.2% | – | 84.7% | 75.7% | 66.3% | 43.3% | –
15 | COc1ccc(C(=O)/C=C/c2ccc(OCc3ccc(C)cc3)c(OC)c2)cc1OC | 68.8% | 72% | 69.8% | 49.9% | 55.9% | 64.5% | 54.5% | 82.3% | 94.3% | 61.4% | 75.9% | 58.6% | 61.4% | – | 32.2% | 29.4% | 9.97% (active) | 75.8% | –
16 | O=C(CN1CCOCC1)NNc1ncnc2ccccc12 | 92% | 72.7% | 102% | 85.3% | 78.3% | 98.2% | 83.1% | 71.1% | 96.3% | 85.7% | 89.4% | 71.5% | 93.9% | 111% | 13.8% | 74.6% | 68.3% | -91% (active) | –
17 | Nc1cc(-c2c[nH]c3ccc(Cl)cc23)nc2cc(-c3c[nH]c4ccc(Cl)cc34)nn12 | 0.992% (active) | 71.9% | 70.5% | 9.85% (active) | 36.4% | 70.9% | 70.4% | 80.8% | 71.6% | – | 70.8% | 61.3% | 35.6% | 32.2% | 42% | 33.3% | 10.1% | 24.3% | 66.2%
